The list is not random: actives were taken first. Their share in the collection is about 19%.
HT1080-NT tox: qHTS for induction of synthetic lethality in tumor cells producing 2HG: qHTS for the HT-1080-NT fibrosarcoma cell line; HT-1080-NT fibrosarcoma viability, CellTiter-Glo ATP luminescence, 48 h; Potency, µM (series often up to 46.1 µM), for the others: at the top dose activity, negative = less viability, actives largely listed as cytotoxic; actives 1.6% (n = 360,000);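 further: NT is the 2HG producing partner of a matched IDH1 knockdown line; potency means the concentration at half of the fitted maximal effect; 0% = DMSO-treated cells and -100% = media-only wells without cells; nearly all actives have a fitted effect of over 55% in size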
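HT-1080-NT fibrosarcoma cells (2HG-overproducing), 750 cells/well in RPMI with 5% FBS, dosed after 2 h and incubated 48 h at 37C. CellTiter-Glo luminescence normalized to DMSO and no-cell wells; concentration-response curves fitted and classed.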
IL-1B inflam inh: qHTS for Inhibitors of Inflammasome Signaling: IL-1-beta AlphaLISA Primary Screen. actives 4.7% (n = 360,000). activity change, % at 57.5 µM. THP-1 LPS/ATP IL-1B secretion, AlphaLISA, 16 h; stronger effect = lower value; in the data active means activity change below about -50%; inconclusive means mostly about -30% to -49%
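Secreted IL-1B measured by AlphaLISA bead assay after 16 h compound exposure of THP-1 cells; compounds (final up to 57.5 uM) added 1 h before LPS (250 ng/mL) and ATP (1.25 mM) stimulation; lower signal means less secretion.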
DT40 TDP1 no CPT: qHTS for Inhibitors of human tyrosyl-DNA phosphodiesterase 1 (TDP1): qHTS in cells in absence of CPT | Potency, µM (top dose mostly 46.2 µM), inactives show at the highest dose activity change, negative = growth inhibition, actives largely listed as inhibitors | DT40 Tdp1-/- hTDP1 cells, no CPT, ATP luminescence, 48 h | actives 15% (n = 420,000); further: potency means the concentration at half of the fitted maximal effect; nearly all actives have a fitted effect of over 55% in size
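Compound effects on proliferation are scored in DT40 Tdp1-/-;hTDP1 cells in the absence of CPT. ATP levels (CellTiter-Glo luminescence) are recorded after a ≥48 hr, 37 °C incubation.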
TDP1 cell CPT: qHTS for Inhibitors of human tyrosyl-DNA phosphodiesterase 1 (TDP1): qHTS in cells in presence of CPT | chicken DT40 Tdp1-/-;hTDP1 cells + 20 nM CPT, ATP luminescence, 48 h | Potency, µM (highest dose often 46.2 µM), inactives show at the highest dose activity change, negative = growth inhibition, hits mostly inhibitors | actives 12% (n = 420,000) | AID 686979, 2013; further: potency means the concentration at half of the fitted maximal effect; nearly all actives have a fitted effect of over 55% in size
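Chicken DT40 Tdp1-/- cells stably complemented with human TDP1 were seeded at 400 cells/well in medium containing 20 nM camptothecin, exposed to pin-transferred compounds, and grown at 37 °C for at least 48 hr. Viability was read as ATP luminescence.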
HT1080 IDH1KD tx: qHTS for induction of synthetic lethality in tumor cells producing 2HG: qHTS for the HT-1080-IDH1KD cell line | HT-1080 IDH1 knockdown viability, ATP luminescence, 48 h | Potency, µM (series often up to 46.1 µM), inactives show top-dose activity, negative = toxicity, actives largely listed as cytotoxic | actives 2% (n = 360,000) | AID 686971, 2013;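 further: potency means the concentration at half of the fitted maximal effect; 0% = DMSO wells and -100% = cell-free medium wells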
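Using the IDH1-knockdown HT-1080 line run in the same batch and compound series as the NT line, viability after 48 h at 37 °C was determined by CellTiter-Glo luminescence and expressed as % activity.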
* = called active by the depositor; ? = inconclusive; . = not tested or not shown; ! = not active in a repeat. Unless noted, the call rests on the fitted dose curve; in most records, active means well fitted curve in the direction sought with a large enough effect; inconclusive means small, poorly fitted or top-dose-only effect, or another doubt; inactive means no such curve, though single readings can be large; an effect the other way counts as inactive or inconclusive. Unless noted, on the % scale 0 is the no-effect control and ±100 the full control effect.

SMILES | HT1080-NT tox | IL-1B inflam inh | DT40 TDP1 no CPT | TDP1 cell CPT | HT1080 IDH1KD tx
COc1ccc(/C=C/c2cc(O)cc(O)c2)cc1 | . | . | 4.61µM* | 2.59µM* | .
COc1ccccc1CN1CC[C@@]2(CCCN(C(=O)Oc3ccccc3)C2)C1 | . | . | ? | -20.1% | .
CC(C)(C)NC(=O)NC(=O)CN1CC=C(c2ccccc2)CC1 | -3.4% | -5.2 | 13µM* | 16.4µM* | -1.5%
COC(=O)C1=C(c2ccc(-c3ccccc3)c(F)c2)C[C@@H]2CC[C@H]1N2C(=O)NC1CC1 | -24.7% | ? | 9.2µM* | 4.11µM* | -6.2%
O=C(COc1ccccc1)N1CCN(C/C=C/c2ccccc2)CC1 | 2.8% | -13.3 | 20.6µM* | 16.4µM* | 1.5%
COc1cccc(NP(=O)(Oc2ccccc2)Oc2ccccc2)c1 | ? | ? | 3.66µM* | 5.17µM* | ?
CCN1C[C@]2(COC)[C@H](O)C[C@H](OC)[C@@]34[C@@H]5C[C@@]6(O)[C@H](OC(=O)c7ccccc7)[C@@H]5[C@@](OC(C)=O)([C@@H]([C@H](OC)[C@H]23)[C@@H]14)[C@@H](O)[C@@H]6OC | . | . | -7.6% | -8.9% | .
CC(=O)C1CCC2C3CCC4CC(O)CCC4(C)C3CCC12C#N (centres undefined) | -0.5% | -24.0 | ? | ? | 6.2%
CC(C)C(NC(=O)C(C(C)C)N(C)C)C(=O)N(C)C(C(=O)N1CCCC1C(=O)N1CCCC1C(=O)NCc1ccccc1)C(C)C (centres undefined) | 0.206µM* | 33.1 | 0.0517µM* | 0.0326µM* | ?
Cc1cc2c(C(C)C)c(O)c(O)c(C=O)c2c(O)c1-c1c(C)cc2c(C(C)C)c(O)c(O)c(C=O)c2c1O | . | . | 5.8µM* | 5.8µM* | .
N#Cc1cccc(NC(=O)c2sc3nc4c(cc3c2N)N2CCC4CC2)c1 | . | . | 13µM* | 4.11µM* | .
COP(=O)(OC)c1nc(-c2cccc3ccccc23)oc1NCCc1ccccc1 | ? | -95.3* | ? | ? | ?
CN(C(=O)CNC(=O)OCc1ccccc1)c1ccc(Br)cc1C(=O)c1ccccc1Cl | ? | -8.5 | 2.31µM* | 3.26µM* | ?
COc1ccc(CN2CCN(C(=O)Cc3ccccc3)CC2)cc1Br | 6.0% | -19.7 | -10.4% | -18.6% | 8.8%
Cc1ccc(OP(=O)(O)Oc2ccc(C)cc2)cc1 | 4.6% | 10.1 | 1.2% | 30.4% | -2.5%
O=[N+]([O-])c1ccc(N2CCOCC2)c2cccnc12 | -8.7% | -10.6 | ? | -5.5% | -3.2%
CCOC(=O)c1cnc(N2CC2)nc1N | -2.0% | -8.3 | 0.92µM* | 0.461µM* | 7.0%
CC(C(=O)Nc1ccc(Br)cc1C(=O)c1ccccc1)N1CCCCC1 (centres undefined) | -3.6% | -22.1 | ? | -29.5% | -11.1%
CCOC(=O)Cn1c(=O)oc2cc(S(=O)(=O)Nc3c(C)cc(C)cc3C)ccc21 | ? | -9.5 | ? | ? | ?
O=C(CCc1nnc2ccc(NCc3ccccc3)nn12)N1CCC2(CC1)OCCO2 | 11.5% | 10.8 | 19.2% | -2.1% | 12.0%
COc1ccc(-n2nnnc2C(c2ccnc3ccccc23)N2CCC(n3c(=O)[nH]c4ccccc43)CC2)cc1 (centres undefined) | ? | -28.8 | ? | ? | ?
O=C(NCc1ccccc1)N1CCc2c(sc3c2CCCC3)C1c1ccccc1 (centres undefined) | . | . | 16.4µM* | ? | .
COC(=O)C1=C(c2ccc(F)cc2OCc2ccccc2)C[C@@H]2CC[C@H]1N2C(=O)NCCCOC(C)C | -2.1% | 0.0 | ? | ? | -3.0%
CSc1cccc(NP2(=O)OCC(C)([N+](=O)[O-])CO2)c1 (centres undefined) | -1.7% | 0.8 | -28.3% | ? | 1.9%
CCOC(=O)c1sc(/N=C/c2c(O)n(-c3cccc(C)c3)c(=O)[nH]c2=O)c(C#N)c1C | 19.5% | 6.3 | -3.2% | 1.5% | 8.2%
SMILES | HT1080-NT tox | IL-1B inflam inh | DT40 TDP1 no CPT | TDP1 cell CPT | HT1080 IDH1KD tx
CS(=O)(=O)N(CC(=O)N1CCN(Cc2ccc3c(c2)OCO3)CC1)Cc1ccc(Cl)cc1 | -9.3% | -13.9 | ? | 11.2µM* | ?
CC(n1cc(C[C@H](N)C(=O)O)c2ccccc21)n1cc(C[C@H](N)C(=O)O)c2ccccc21 | . | . | -0.5% | 22.1% | .
CCCc1[nH]nc2c1C(c1ccc(OC)c(Cn3nnc4ccccc43)c1)C(C#N)=C(N)O2 (centres undefined) | 1.4% | 1.5 | ? | 25.9µM* | 3.8%
O=C(Oc1ccccc1)N1CCC[C@@]2(CCN(Cc3nccs3)C2)C1 | . | . | -25.1% | -2.4% | .
CC(C)CNP(=S)(c1ccccc1)C(C)(C)C (centres undefined) | -1.2% | 28.9 | 1.8% | ? | 11.2%
COC(=O)C(O)(c1ccc(NC(=O)c2ccccc2)cc1)C(F)(F)F (centres undefined) | 4.6% | 0.0 | -18.3% | 4.4% | 1.4%
CCC1(CC)COP(=O)(OCC(Cl)CCl)OC1 (centres undefined) | -6.4% | 10.5 | -3.8% | 0.5% | -1.1%
COc1ccc(C(=O)C2CCCN(Cc3ccon3)C2)c(OC)c1 (centres undefined) | 6.9% | 13.1 | ? | ? | 8.3%
CC(=O)OC1N=C(c2ccccc2)c2ccccc2NC1=O (centres undefined) | -0.8% | 24.0 | -5.1% | -5.3% | 1.2%
COc1ccccc1C(=O)C1CCCN(Cc2cnc(C)s2)C1 (centres undefined) | -2.8% | 18.5 | 20.6µM* | ? | -2.6%
Cc1cccc(-n2c(-c3ccccc3)nc3ccccc3c2=O)n1 | 0.3% | 4.6 | ? | ? | 4.8%
CCn1cc2nc(SCc3cc(C)ccc3C)n(Cc3ccc(OC)cc3)c(=O)c2n1 | . | . | 7.31µM* | 10.3µM* | .
Cc1cc(/C=C2\C(=O)NC(=O)N(c3ccccc3F)C2=O)c(C)n1-c1cc(C(=O)O)cc(C(=O)O)c1 | 3.5% | -18.5 | -0.8% | 3.2% | -0.2%
COc1cc(C(=O)OCc2cc(=O)c(O)co2)ccc1OC(F)F | ? | -4.9 | -9.8% | -5.3% | -20.8%
COC(=O)C[C@](O)(CCCC(C)(C)O)C(=O)O[C@@H]1C(OC)=CC23CCCN2CCc2cc4c(cc2[C@H]13)OCO4 (some centres undefined) | . | . | 0.0094µM* | 0.0133µM* | .
Cc1nn(-c2nc3ccccc3s2)c(C)c1Oc1ccccc1O | 12.6µM* | -79.1* | ? | 18.4µM* | 12.6µM*
O=c1c2ccccc2nc(/C=C/c2ccccc2)n1-c1ccc(O)cc1 | ? | ? | 23.1µM* | ? | ?
C=C(COC(=O)CCC(=O)O)CC1CC(O)[C@]2(C)OC3CC4OC5C[C@]6(C)O[C@]7(C)CCC8OC9C[C@]%10(C)OC%11C(C)=CC(=O)OC%11CC%10OC9C[C@@H](C)C8OC7CC6O[C@]5(C)C/C=C\C4OC3CC2O1 (some centres undefined) | -23.4% | -5.2 | ? | 13µM* | -9.8%

From PubChem
